# Among all 69,000 compounds or so, about 8,600 (12%) showed an effect of 50% or more. Many of the other results were omitted from the sample, so strong results are more common in it than they were.
# System: Plasmodium berghei
# Assay: Screen against P. berghei liver stage (PbLuc), transformed with Luciferase, at 10uM
# Assay type: functional, HepG2
# Settings: tested at 10 uM
row,SMILES,INHIBITION [%]
1,COc1ccc(-c2cc(C3CCCCCN3S(C)(=O)=O)on2)cc1 (configuration not stated),12.725
2,CCOCc1nc2c(c(NC(CC)c3ccncc3)n1)CCNCC2 (configuration not stated),37.7
3,CC(C)N(C)Cc1cncc2c1CCN(CC(=O)N(C)C)C2,12.2
4,COCCNC(=O)NCc1ccc(-n2ccc(C(F)(F)F)n2)cc1,-42.1
5,CC(O)CNCc1ccccc1C(F)(F)F (configuration not stated),37.7
6,CN(C)C(=O)c1ccc(CNc2c(Cl)cccc2C#N)cc1,45.2
7,CC(C)=CCN1C[C@@H]2CC[C@H]1CN(Cc1cc(=O)[nH]c(=O)[nH]1)C2,39
8,CCOCc1ccccc1NC(=O)NC1CCN(c2ccccc2)C1 (configuration not stated),36.2
9,CN(C)c1nc2n(c(=O)n1)CCN2C(=O)Nc1ccc(Cl)cc1,-25.5
10,c1cnc(N2CCO[C@H]3[C@H](OCC4CCOCC4)CC[C@@H]32)nc1,21.6
11,O=S(=O)(NCc1ccc(S(=O)(=O)N2CCCC2)s1)c1cc(Cl)ccc1Cl,3.48
12,CC(C)c1cc(C2CCN(C(=O)Cn3cnc4ccccc43)CC2)[nH]n1,86.6
13,CCN(Cc1ccncc1)C1CCCN(Cc2ccc(F)cc2Cl)C1 (configuration not stated),62.4
14,CCc1nnc2n1CCN(C(=O)c1cnn(C)c1C1CC1)C2,53.9
15,CCn1cc(NS(=O)(=O)c2ccc(F)cc2)c(C(=O)NCC(C)C)n1,22
16,CC1CCCN(Cc2ccnc(-c3cccnc3)n2)C1 (configuration not stated),-6.92
17,Cc1ccccc1C(C#N)NC(=O)CCCOc1cccnc1 (configuration not stated),31.2
18,Cc1cc2c(=O)n3c(nc2s1)CCN(C(=O)c1cnn(C)c1)CC3,-11.7
19,COc1cc(N2CC[C@@H]3O[C@@H](C(=O)NC(C)C)C[C@@H]32)ncn1,-4.32

row,SMILES,INHIBITION [%]
1,COc1cccc(N2CCC(CNC(=O)NCc3ccco3)C2)c1 (configuration not stated),-51
2,COCCCN1CC2(CCN(Cc3ncc[nH]3)CC2)CC1=O,28.7
3,O=C(c1cc(C2CC2)nc2onc(-c3ccccc3)c12)N1CC[C@H](O)C1,28.5
4,CCOC1COC2(CCN(Cc3ccco3)CC2)C1 (configuration not stated),-2.35
5,Cc1cnn(CCCNC(=O)NC(C)C(=O)Nc2ccccc2)c1 (configuration not stated),68.8
6,CN(CCc1ccncc1)CC1CCCN1c1cccnn1 (configuration not stated),-69.3
7,O=C(NC1CC1)c1ccccc1NCc1cn2cccnc2n1,-17
8,COCc1cc(NCCCSc2nnc(C)s2)ncn1,58.8
9,c1cc(CN2CCC3(CC2)COC(COCC2CC2)C3)cs1 (configuration not stated),19.8
10,CN1C[C@@H]2CN(Cc3ccsc3)CCC[C@]2(C(=O)O)C1,-64.1
11,Cc1ccccc1C(NC(=O)CNC(=O)c1ccoc1C)C(C)C (configuration not stated),-68.2
12,CC(=O)NC1CCCN(Cc2ccc(OCc3ccccn3)cc2)C1 (configuration not stated),41.8
13,O=C(NCc1cnn2cccnc12)c1cccc(CC2CCNCC2)c1,77.7
14,O=C(c1ccccn1)N1CCC(Oc2cccnc2)CC1,-10.4
15,O=C(NC1CC1)N1CCC2(CC1)CC(N1CCOCC1)c1ccccc12 (configuration not stated),43
16,CC(NCc1ccnc(OC2CCC2)c1)c1cnn(C)c1 (configuration not stated),-4.92
17,C[C@H](c1ccc(Cl)cc1)n1c(C2CC2)n[nH]c1=O,24.4
18,O=C(O)C1CCCN(C(=O)CCn2ccc3c(Br)cccc32)C1 (configuration not stated),34.2
19,Cc1ccc(C#N)cc1NC(=O)NC1CCCN(c2ncccn2)C1 (configuration not stated),42

row,SMILES,INHIBITION [%]
1,C1CN(Cc2noc(C3CC3)n2)CCN(Cc2nnc(C3CC3)o2)C1,74.9
2,CS(=O)(=O)N1CCC(NCC2(N3CCOCC3)CCCCC2)CC1,49
3,CCOc1ccc(NC(=O)N(C)Cc2cnn(C)c2)c(C)c1,11.9
4,CNC(=O)c1cccnc1Oc1ccccc1,9.89
5,O=C1NC2(CCN(CC(=O)N3CCOCC3)CC2)Nc2ccc(Br)cc21,23.89
6,Cc1cc(NCc2csc(-c3ccsc3)n2)no1,-92.1
7,COc1ccc(-c2csc3c2c(N)nc(=O)n3CC(N)=O)cc1,58.2
8,CC(C)(NCC(=O)NCC1CC1)c1ccc2c(c1)OCCO2,-36.3
9,COc1cccnc1NC(=O)COc1ccc(F)cc1F,33.5
10,CCCNS(=O)(=O)c1ccc2[nH]c(=O)cc(C)c2c1,14.3
11,CCc1nnc2n1CCN(C(=O)c1ccc3c(c1)nnn3C)C2,-8.66
12,COc1cccc([C@@]2(O)CC[C@@H]3CN(C(=O)c4c[nH]nc4C)C[C@@H]32)c1,15.15
13,Cc1cc(CN(C)CCC(O)c2ccccc2)no1 (configuration not stated),30.3
14,O=C(c1ccoc1)N1CC[C@H]2[C@H]1CCN2S(=O)(=O)C1CC1,44.8
15,CN(Cc1ccc(C2CC(=O)Nc3cc4[nH]ncc4cc32)o1)S(C)(=O)=O (configuration not stated),70.2
16,NC(=O)CS(=O)(=O)Cc1cc(Cl)c2c(c1)OCCCO2,-125
17,CCCN(CC(=O)OC)S(=O)(=O)c1cnc2c(c1)c(C)nn2C,57.6
18,COc1ccc(C(=O)N2CCCC(CNS(C)(=O)=O)C2)cc1F (configuration not stated),11.6
19,O=C(CN1CCCCCC1)NCc1ccc2[nH]c(=O)[nH]c2c1,-20.1
